Molecules are shown by their SMILES. About 79,000 compounds went through this panel and 15% of them were active in at least one assay; those are over-represented in the sample as a whole. Unmarked numbers belong to inactive results. Activity calls are given as the source filed them. Rule as the data show it: active = growth inhibition above about 70%; inactive = the rest.

Experiment [1] in a line: NCI Yeast Anticancer Drug Screen. Data for the rad50 strain (AID 155).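 Also: 0% = growth of vehicle-only cultures of the same strain.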 As to conditions: S. cerevisiae rad50 strain growth inhibition, stronger effect = higher value. In a few lines: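 A DNA repair-deficient yeast mutant serves as the test organism; compound-induced growth inhibition is calculated against vehicle-treated cells.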
Experiment [2] is described as follows: NCI Yeast Anticancer Drug Screen. Data for the mec2-1 strain (AID 157). As to conditions: S. cerevisiae mec2-1 strain, stronger effect = higher value. In a few lines:
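Readout is yeast growth inhibition, normalised to vehicle-treated controls, in the mec2-1 strain exposed to compound.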

Experiment [3] in a line: NCI Yeast Anticancer Drug Screen. Data for the sgs1 mgt1 strain (AID 161).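 Also: 0% = growth of cultures given vehicle only.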 As to conditions: S. cerevisiae sgs1 mgt1 strain, stronger effect = higher value. In a few lines: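 Yeast cells carrying a defined DNA-repair defect were exposed to test compounds. Growth inhibition was measured relative to vehicle-treated controls.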
A short description of experiment [4]: NCI Yeast Anticancer Drug Screen. Data for the cln2 rad14 strain (AID 165).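 Also: 0% = growth equal to vehicle treated cultures.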 As to conditions: S. cerevisiae cln2 rad14 strain, stronger effect = higher value. In a few lines: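 Relative to vehicle controls, growth inhibition of compound-treated cln2 rad14 yeast was recorded.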
Experiment [5] in a line: NCI Yeast Anticancer Drug Screen. Data for the bub3 strain (AID 167). As to conditions: S. cerevisiae bub3 mutant strain, stronger effect = higher value. A digest of the protocol: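 Inhibition values come from growth of compound-treated mutant yeast normalised to vehicle-treated controls.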
The nature of experiment [6]: NCI Yeast Anticancer Drug Screen. Data for the mlh1 rad18 strain (AID 175). As to conditions: S. cerevisiae mlh1 rad18 strain growth inhibition, stronger effect = higher value. A digest of the protocol: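 Test agents were incubated with a yeast strain of defined genotype (DNA damage repair defect). Inhibition of growth was derived by comparison with vehicle-exposed cultures.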

Where [7] appears, read: at 5.0 µM (retest, dose inferred, filed as 0.5).
The mark [8] stands for this setting: at 50.0 µM (retest, dose inferred, filed as 5.0).

With `C/C(CC(=O)Nc1ccc([N+](=O)[O-])cc1)=N\Nc1ccc([N+](=O)[O-])cc1[N+](=O)[O-]`, the growth inhibition is 76% (active) in experiment [1] (setting [7]); 45% in experiment [1] (setting [8]); 72% (active) in experiment [1] (at 50.0 µM); 48% in experiment [2] (setting [7]); 47% in experiment [2] (setting [8]); 15.9% in experiment [2] (at 50.0 µM). Moreover, the growth inhibition in experiment [3] (setting [7]) was 48%; in experiment [3] (setting [8]) it was 40%; in experiment [3] (at 50.0 µM), 7.6%; in experiment [4] (setting [7]) it was 33%; in experiment [4] (setting [8]) it was 53%; in experiment [4] (at 50.0 µM), -33.9%. Besides, the growth inhibition in experiment [5] (setting [7]) was 17%; in experiment [5] (setting [8]), 34%; in experiment [5] (at 50.0 µM), 32.5%; in experiment [6] (setting [7]), 67%; in experiment [6] (setting [8]) it was 36%; in experiment [6] (at 50.0 µM), 61.9%.

For the compound `CCCCCCCCCCCCCCCC[N+](C)(C)CCOS(C)(=O)=O`, the growth inhibition in experiment [1] (setting [7]) is 99% (active); in experiment [1] (setting [8]) it was 98% (active); in experiment [1] (at 50.0 µM), 91.2% (active); in experiment [2] (setting [7]), 99% (active); in experiment [2] (setting [8]), 99% (active); in experiment [2] (at 50.0 µM), 90.4% (active). In addition, the growth inhibition in experiment [3] (setting [7]) is 99% (active); in experiment [3] (setting [8]), 99% (active); in experiment [3] (at 50.0 µM), 90.3% (active); in experiment [4] (setting [7]), 93% (active); in experiment [4] (setting [8]), 99% (active); in experiment [4] (at 50.0 µM) it was 86.5% (active). Moreover, the growth inhibition in experiment [5] (setting [7]) is 99% (active); in experiment [5] (setting [8]), 99% (active); in experiment [5] (at 50.0 µM) it was 92.4% (active); in experiment [6] (setting [7]), 98% (active); in experiment [6] (setting [8]), 98% (active); in experiment [6] (at 50.0 µM), 92.3% (active).

As to `CN1CCN(c2ccc3nc(-c4ccc5nc(CCCc6ccc(N(CCCl)CCCl)cc6)[nH]c5c4)[nH]c3c2)CC1`, the growth inhibition was 98% (active) in experiment [1] (setting [7]); 98% (active) in experiment [1] (setting [8]); 90.5% (active) in experiment [1] (at 50.0 µM); 99% (active) in experiment [2] (setting [7]); 99% (active) in experiment [2] (setting [8]); 90.8% (active) in experiment [2] (at 50.0 µM). Moreover, the growth inhibition was 100% (active) in experiment [3] (setting [7]); 99% (active) in experiment [3] (setting [8]); 92.2% (active) in experiment [3] (at 50.0 µM); 97% (active) in experiment [4] (setting [7]); 99% (active) in experiment [4] (setting [8]); 91% (active) in experiment [4] (at 50.0 µM). In addition, the growth inhibition in experiment [5] (setting [7]) is 99% (active); in experiment [5] (setting [8]), 99% (active); in experiment [5] (at 50.0 µM), 91.7% (active); in experiment [6] (setting [7]), 98% (active); in experiment [6] (setting [8]), 98% (active); in experiment [6] (at 50.0 µM) it was 89.5% (active).

With `[Cl][Pt][Cl].c1ccc([AsH](CC[AsH](c2ccccc2)c2ccccc2)c2ccccc2)cc1`, the growth inhibition was 99% (active) in experiment [1] (setting [7]); 99% (active) in experiment [1] (setting [8]); 98.8% (active) in experiment [1] (at 50.0 µM); 99% (active) in experiment [2] (setting [7]); 99% (active) in experiment [2] (setting [8]); 99.4% (active) in experiment [2] (at 50.0 µM). For the same compound, the growth inhibition in experiment [3] (setting [7]) was 99% (active); in experiment [3] (setting [8]), 99% (active); in experiment [3] (at 50.0 µM), 98.8% (active); in experiment [4] (setting [7]), 98% (active); in experiment [4] (setting [8]) it was 98% (active); in experiment [4] (at 50.0 µM), 98.6% (active). Besides, the growth inhibition is 99% (active) in experiment [5] (setting [7]); 99% (active) in experiment [5] (setting [8]); 99.2% (active) in experiment [5] (at 50.0 µM); 99% (active) in experiment [6] (setting [7]); 99% (active) in experiment [6] (setting [8]); 99.2% (active) in experiment [6] (at 50.0 µM).

For `N#CC1CC[CH-]CC1.[Cl-].[Cl-].[Cl-].[Cl-].[Cl-].[Sb+5].c1ccncc1`, the growth inhibition in experiment [1] (setting [7]) is -1%; in experiment [1] (setting [8]), 98% (active); in experiment [1] (at 50.0 µM), 99.1% (active); in experiment [2] (setting [7]) it was 3%; in experiment [2] (setting [8]), 100% (active); in experiment [2] (at 50.0 µM), 96.3% (active). Moreover, the growth inhibition is 5% in experiment [3] (setting [7]); 99% (active) in experiment [3] (setting [8]); 99.3% (active) in experiment [3] (at 50.0 µM); 11% in experiment [4] (setting [7]); 99% (active) in experiment [4] (setting [8]); 99.3% (active) in experiment [4] (at 50.0 µM). Moreover, the growth inhibition in experiment [5] (setting [7]) is -1%; in experiment [5] (setting [8]), 99% (active); in experiment [5] (at 50.0 µM), 90.5% (active); in experiment [6] (setting [7]), 3%; in experiment [6] (setting [8]), 99% (active); in experiment [6] (at 50.0 µM), 98.5% (active).

For the compound `COc1ccc(O)c(/C=C/[N+](=O)[O-])c1`, the growth inhibition in experiment [1] (setting [7]) was 16%; in experiment [1] (setting [8]) it was 99% (active); in experiment [1] (at 50.0 µM) it was 99.4% (active); in experiment [2] (setting [7]), -1%; in experiment [2] (setting [8]), 99% (active); in experiment [2] (at 50.0 µM), 98.8% (active). The growth inhibition in experiment [3] (setting [7]) is 20%; in experiment [3] (setting [8]), 99% (active); in experiment [3] (at 50.0 µM) it was 99.1% (active); in experiment [4] (setting [7]), 5%; in experiment [4] (setting [8]) it was 98% (active); in experiment [4] (at 50.0 µM), 99.2% (active). Further, the growth inhibition in experiment [5] (setting [7]) is 41%; in experiment [5] (setting [8]), 99% (active); in experiment [5] (at 50.0 µM), 99.3% (active); in experiment [6] (setting [7]), 21%; in experiment [6] (setting [8]) it was 99% (active); in experiment [6] (at 50.0 µM), 98.9% (active).

The record behind these values is PubChem BioAssay (NCI).
